Bioassay records deposited in PubChem BioAssay by National Center for Advancing Translational Sciences (NCATS).
ELG1 repair inh: qHTS screen for small molecules that inhibit ELG1-dependent DNA repair in human embryonic kidney (HEK293T) cells expressing luciferase-tagged ELG1; Potency, µM (top dose mostly 46.1 µM), most hits filed as inhibitors; HEK293T ELG1-luciferase reporter, luminescence, 16 h; DNA damage induced by 5-fluorouridine; 330,000 compounds, 2.3% hits; AID 504467, 2011; further: nearly all actives have a fitted effect of over 55% in size
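In this reporter screen, reduction of luminescence relative to DMSO vehicle indicated activity. Compounds and 5-fluorouridine were added together to 2,000 cells per well, incubated for 16 hr at 37 °C, then developed with ONE-Glo.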
Giardia killer: Small Molecules that selectively kill Giardia lamblia: qHTS | Giardia lamblia trophozoite viability | activity change, % at 7.66 µM, hits read low | 340,000 compounds, 0.15% hits | AID 540267, 2011; in the data active means activity change below about -80%; inconclusive means between about -30% and that limit;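 further: parasites exposed to compound for two days anaerobically before the ATP read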
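Anaerobic 48 hrs incubation at 37 deg C of 100 trophozoites/well with test compounds; ATPLite 1-Step luminescence, 15-30 min RT, reports cellular ATP as viability.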
TDP1 cell CPT: qHTS for Inhibitors of human tyrosyl-DNA phosphodiesterase 1 (TDP1): qHTS in cells in presence of CPT; 420,000 compounds, 12% hits; AID 686979, 2013; Potency, µM (highest dose often 46.2 µM), usual class: inhibitors; chicken DT40 Tdp1-/-;hTDP1 cells + 20 nM CPT, ATP luminescence, 48 h; further: nearly all actives have a fitted effect of over 55% in size
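Chicken DT40 Tdp1-/- cells complemented with human TDP1, 400 cells/well, exposed to compounds plus 20 nM camptothecin for at least 48 h at 37 C; viability read as ATP content by CellTiter-Glo luminescence.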
TDP1 cell noCPT: qHTS for Inhibitors of human tyrosyl-DNA phosphodiesterase 1 (TDP1): qHTS in cells in absence of CPT; DT40 Tdp1-/- hTDP1 cells, no CPT, ATP luminescence, 48 h; Potency, µM (doses to about 46.2 µM), actives largely listed as inhibitors; 420,000 compounds, 15% hits; further: nearly all actives have a fitted effect of over 55% in size
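Luminescent ATP content (CellTiter-Glo) served as the growth readout. Knockout chicken DT40 cells expressing human TDP1 were exposed to compounds without camptothecin for a minimum 48 hr at 37 °C.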
IL1B secr inh: qHTS for Inhibitors of Inflammasome Signaling: IL-1-beta AlphaLISA Primary Screen | activity change, % at 57.5 µM | THP-1 LPS/ATP IL-1B secretion, AlphaLISA, 16 h; hits give low values | 360,000 compounds, 4.7% hits; in the data active means activity change below about -50%; inconclusive means mostly about -30% to -49%
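THP-1 cells pretreated 1 hr with compounds (up to 57.5 uM final), then stimulated with LPS (250 ng/mL final) plus ATP (1.25 mM final); secreted IL-1B measured by AlphaLISA after 16 hr, decreased signal indicating inhibition.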
TDP1 inh: qHTS Assay for Inhibitors of Tyrosyl-DNA Phosphodiesterase (TDP1) | Tyrosyl-DNA phosphodiesterase 1 (Homo sapiens), Q9NUW8 | Potency, µM (series often up to 130 µM), actives largely listed as inhibitors | AID 485290, 2010 | recombinant TDP1, AlphaScreen DNA substrate cleavage | 350,000 compounds, 0.28% hits; further: nearly all actives have a fitted effect of over 40% in size
Target sequence (Q9NUW8 whole entry, looked up): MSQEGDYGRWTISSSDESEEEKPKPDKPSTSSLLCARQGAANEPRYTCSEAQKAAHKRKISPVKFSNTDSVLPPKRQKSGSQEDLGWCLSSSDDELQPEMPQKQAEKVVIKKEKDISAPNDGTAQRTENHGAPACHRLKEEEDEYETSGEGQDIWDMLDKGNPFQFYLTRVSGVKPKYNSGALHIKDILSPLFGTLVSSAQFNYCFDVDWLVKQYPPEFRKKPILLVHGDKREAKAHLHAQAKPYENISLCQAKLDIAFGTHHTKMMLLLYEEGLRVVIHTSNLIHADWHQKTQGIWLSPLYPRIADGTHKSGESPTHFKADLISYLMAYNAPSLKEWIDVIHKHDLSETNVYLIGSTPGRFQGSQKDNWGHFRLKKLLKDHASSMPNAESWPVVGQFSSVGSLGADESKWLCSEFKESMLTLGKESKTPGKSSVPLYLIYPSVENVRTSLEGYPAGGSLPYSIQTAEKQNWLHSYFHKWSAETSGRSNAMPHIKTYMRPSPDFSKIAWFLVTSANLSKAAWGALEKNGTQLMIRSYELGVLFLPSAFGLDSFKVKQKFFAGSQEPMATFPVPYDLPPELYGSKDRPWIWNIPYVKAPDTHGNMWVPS
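Tdp1 1 nM final; 15 min RT w/ cpd; substrate 15 nM, 5 min; beads 10 ug/ml, 10 min; AlphaScreen read. Neg ctrl: no enzyme.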
Of the large screens only hits and unclear results are named; the others gave an inactive call. Hits are enriched below; roughly 19% of the tested compounds scored in any of these assays. Unless noted, the call rests on the fitted dose curve; in most records, active means well fitted curve in the direction sought with a large enough effect; inconclusive means small, poorly fitted or top-dose-only effect, or another doubt; inactive means no such curve, though single readings can be large; an effect the other way counts as inactive or inconclusive.

CC(C)(C)NC(=O)CCN(/N=C/c1ccccc1)C1=NS(=O)(=O)c2ccccc21	TDP1 cell CPT inconclusive, TDP1 cell noCPT 16µM (no result: TDP1 inh)
COc1ccc(N2CCN(C(c3cccs3)C(C)NC(=O)c3ccco3)CC2)cc1 (stereo not given)	ELG1 repair inh inconclusive, TDP1 cell CPT inconclusive, TDP1 cell noCPT inconclusive
COc1ccc(-n2c(=S)[nH]c3cc(C(=O)Nc4ccc(C)c(F)c4)ccc3c2=O)c(OC)c1	ELG1 repair inh inconclusive, TDP1 cell CPT inconclusive, TDP1 cell noCPT inconclusive
COc1cccc(CC(=O)NN2C(=O)NC3(CCCCC3)C2=O)c1	none
COc1ccc(C2c3ccc(O)cc3Oc3ncn4nc(-c5ccco5)nc4c32)cc1OC (stereo not given)	TDP1 cell CPT 16µM, TDP1 cell noCPT inconclusive
CCOc1ccc(CCNC(=O)c2cccc(-n3c(C)nc4cccnc43)c2C)cc1	TDP1 cell CPT 20.6µM, TDP1 cell noCPT 14.6µM (no result: ELG1 repair inh, Giardia killer, IL1B secr inh)
Cn1cccc1C(=O)C(=O)Nc1cc(Cl)cc(Cl)c1	ELG1 repair inh inconclusive, TDP1 cell CPT 16µM, TDP1 cell noCPT 15µM
O=C(N/N=C\c1ccc(CNS(=O)(=O)c2ccc(Cl)cc2)o1)C(=O)Nc1ccc(Oc2ccccc2)cc1	TDP1 cell CPT 2.91µM, TDP1 cell noCPT 6.51µM
CSCCC(NS(=O)(=O)c1cccs1)C(=O)Nc1ccc(C)c(Cl)c1 (stereo not given)	none (no result: ELG1 repair inh, Giardia killer, IL1B secr inh)
O=C(CNC(=O)c1ccc(Br)o1)NCC1CCCCC1	none
Cn1c(C(=O)NCCCN2CCOCC2)cc2c(=O)n(C)c3ccccc3c21	ELG1 repair inh inconclusive, TDP1 cell noCPT inconclusive
COc1ccc(CCN(C)CCCC(C#N)(c2cc(OC)c(OC)c(OC)c2)C(C)C)cc1OC (stereo not given)	TDP1 cell CPT inconclusive, TDP1 cell noCPT 21µM
COc1ccccc1CNC(=O)C1CCN(c2nc3ccc(C)cc3[nH]2)CC1	TDP1 cell CPT inconclusive, TDP1 cell noCPT inconclusive (no result: ELG1 repair inh, Giardia killer, IL1B secr inh)
Cc1ccc2c(c1)N(C(=O)CCC(=O)NCCCN1CCC(Cc3ccccc3)CC1)CCO2	TDP1 cell CPT inconclusive, TDP1 cell noCPT 18µM (no result: TDP1 inh)
COc1cc(CNCCCN2CCOCC2)c(Br)cc1OCC(=O)Nc1ccccc1C	ELG1 repair inh inconclusive, TDP1 cell CPT inconclusive, TDP1 cell noCPT inconclusive, IL1B secr inh -55
O=S1(=O)CC(N2CCN(CCO)CC2)CN1CCc1ccccc1 (stereo not given)	none (no result: ELG1 repair inh, Giardia killer, TDP1 inh)
CCOC(=O)NNC(=O)NCCCCCCNC(=O)NNC(=O)OCC	none (no result: TDP1 inh)
O=C(Oc1ccc(Br)cc1C(=S)N1CCOCC1)c1ccc([N+](=O)[O-])cc1[N+](=O)[O-]	TDP1 cell CPT 20.6µM, TDP1 cell noCPT inconclusive, IL1B secr inh -91.6
COc1ccc(NC(=S)NCCSc2ccc(C)cc2)c(OC)c1	TDP1 cell CPT inconclusive, TDP1 cell noCPT inconclusive, IL1B secr inh inconclusive (no result: ELG1 repair inh, TDP1 inh)
Cc1ccc2nc(C)c3c(c2c1)SCC3	none (no result: IL1B secr inh, TDP1 inh)
Cc1nn(C)c2c1NC(=O)CS2	none (no result: ELG1 repair inh, Giardia killer, TDP1 inh)
CC(C)CN(c1ccccc1)S(=O)(=O)c1nnc(NC(=O)C2CCCCC2)s1	TDP1 cell CPT 5.17µM, TDP1 cell noCPT inconclusive (no result: ELG1 repair inh, Giardia killer, IL1B secr inh)
CCOc1cc(CNS(=O)(=O)c2ccc3c(c2)CC(=O)N3C)cc(OCC)c1OCC	none
O=C(O)c1cc(S(=O)(=O)N2CCCCC2)ccc1Cl	none
COc1cc2nc(CN3CCN(S(=O)(=O)c4ccccc4C(F)(F)F)CC3)[nH]c(=O)c2cc1OC	ELG1 repair inh inconclusive, TDP1 cell CPT inconclusive, TDP1 cell noCPT inconclusive
O=C(NCC1CCCCC1)c1ccc(F)cc1Cl	ELG1 repair inh inconclusive
COc1ccc(Cn2c(=O)[nH]c3cc(C(=O)N4CCN(c5ccccc5)CC4)ccc3c2=O)cc1	TDP1 cell noCPT inconclusive
CCN1CCc2c(sc(NC(=S)NC(=O)c3ccc(Cl)cc3)c2C(N)=O)C1	TDP1 cell noCPT inconclusive (no result: IL1B secr inh)
Cc1cc(NC(=O)CSc2nnc(-c3ccccc3)c(-c3ccccc3)n2)no1	ELG1 repair inh inconclusive, TDP1 cell CPT 3.7µM, TDP1 cell noCPT 5.2µM
COc1ccc(Cn2c(C(=O)O)c(CNCc3ccc(SC)cc3)c3ccc(OC)cc32)cc1	TDP1 cell CPT 5.2µM, TDP1 cell noCPT 5.8µM (no result: ELG1 repair inh, Giardia killer, IL1B secr inh)
Cc1cc(C)nc(Sc2ncnc3c2oc2ccccc23)n1	ELG1 repair inh inconclusive, TDP1 cell CPT inconclusive, TDP1 cell noCPT 23µM
COC(=O)c1sc2nc(CSc3ccc(Br)cc3)[nH]c(=O)c2c1C	ELG1 repair inh inconclusive, TDP1 cell CPT inconclusive, TDP1 cell noCPT 21µM
COc1ccc(C(=O)Nc2ccc3c(c2)CCCN3S(=O)(=O)c2ccc(C)cc2)c(OC)c1	TDP1 cell CPT 5.8µM, TDP1 cell noCPT 5.2µM (no result: ELG1 repair inh, Giardia killer, IL1B secr inh)
CSCCC(NC(=O)c1ccccc1Br)C(=O)NNC(=O)C1COc2ccccc2O1 (stereo not given)	none (no result: ELG1 repair inh, TDP1 inh)
CCn1c(O)c(N=NC(=O)c2cccs2)c2ccccc21	ELG1 repair inh inconclusive, TDP1 cell CPT 23.1µM, TDP1 cell noCPT 14.6µM
Cc1ccc(-n2ncc(C(=O)NCc3ccccc3C)c2-n2cccc2)cc1	TDP1 cell CPT inconclusive, TDP1 cell noCPT 23µM (no result: ELG1 repair inh, Giardia killer, IL1B secr inh)
O=C(c1ccccc1F)N1CCC2CC1c1cc(-c3ccc4c(c3)OCO4)ccc12 (stereo not given)	TDP1 cell CPT inconclusive, TDP1 cell noCPT 21µM (no result: ELG1 repair inh, Giardia killer, TDP1 inh)
COc1cccc(N2CCN(C(=O)c3ccc4c(=O)n(CCc5ccccc5)c(=O)[nH]c4c3)CC2)c1	TDP1 cell CPT 14.6µM, TDP1 cell noCPT 7.31µM (no result: ELG1 repair inh, Giardia killer, IL1B secr inh)
Cc1cc(C)cc(NC(=O)c2cccc3c2C(=O)N(C2CCCCC2)C3)c1	ELG1 repair inh inconclusive
Cc1ccc(CNC(=O)Cn2nnc(C(=O)Nc3ccc(Br)cc3)c2N)cc1	TDP1 cell CPT inconclusive
CCC(=O)c1cc(F)ccc1OCC(=O)N1CCN(c2ccc(F)cc2)CC1	ELG1 repair inh inconclusive, TDP1 cell CPT 18µM, TDP1 cell noCPT 21µM
